HTT ATP protect – protects HTT-Q103 PC12 cells, measured by ATP | 230,000 tested, 0.14% active | Potency, µM (doses to about 56.4 µM), inactives show cytoprotection (ATP increase), usual class: activators | PC12 HTT-Q103 induced, cytoprotection, ATP luminescence, 40 h; note: % of control where 0% means no effect; nearly all actives have a fitted effect of over 45% in size
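Compounds were screened for protection of PC12 cells against cell death after tebufenozide induction (100 nM final) of mutant Huntingtin exon 1 (Q103) fused to GFP.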
HttQ103 aggreg – inhibitors of mutant huntingtin aggregate formation in PC12 cells. Potency, µM (titrated, usually from 46.1 µM), without a hit: top-dose activity change, negative = inhibition, usual class: inhibitors. 220,000 tested, 1.1% active. PC12 HttQ103-GFP aggregates, Acumen cytometry, 40 h; note: % is set by controls: 0 for no effect and ±100 for the full control effect; nearly all actives have a fitted effect of over 60% in size
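Aggregate formation scored by laser-scanning cytometer (488 excitation, 500–530 emission) in lysed PC12 cells expressing Q103-GFP after 100 nM tebufenozide induction; library tested in dose series, with ATPLite reagent added in the multiplex.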
NPSR antag – blocks cAMP signaling of the human neuropeptide S receptor | Q6W5P4 | CHO-NPSR cells, cAMP TR-FRET, antagonist mode | Potency, µM (series often up to 38.3 µM), inactives show at the highest dose activity change, negative = inhibition, most hits filed as inhibitors | 220,000 tested, 1% active | AID 1461; note: % is set by controls: 0 for no effect and ±100 for the full control effect; nearly all actives have a fitted effect of over 50% in size
Target sequence (Q6W5P4 whole entry, looked up): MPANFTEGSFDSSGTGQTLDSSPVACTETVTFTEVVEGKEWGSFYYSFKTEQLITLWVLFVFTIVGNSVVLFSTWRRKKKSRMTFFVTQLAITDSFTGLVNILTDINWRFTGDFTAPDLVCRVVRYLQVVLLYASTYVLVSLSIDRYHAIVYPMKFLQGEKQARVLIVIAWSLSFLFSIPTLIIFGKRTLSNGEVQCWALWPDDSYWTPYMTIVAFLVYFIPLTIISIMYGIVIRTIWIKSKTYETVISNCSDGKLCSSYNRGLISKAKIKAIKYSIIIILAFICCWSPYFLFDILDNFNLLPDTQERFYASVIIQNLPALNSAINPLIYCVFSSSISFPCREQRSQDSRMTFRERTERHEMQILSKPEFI
IMPase Li inh – membrane-permeable IMPase blocker, potentiated with lithium | 210,000 tested, 0.35% active | CHO-M1 cells, IP1 TR-FRET (IP-One), carbachol + lithium | Potency, µM (highest dose often 59.4 µM), without a hit: at the highest dose activity, negative = IMPase inhibition, most hits filed as inhibitors | AID 1457;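 note: IP1 builds up when IMPase is blocked and the TR-FRET signal falls; plate controls were basal vehicle for no effect and high inhibitor control for full effect; nearly all actives have a fitted effect of over 50% in size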
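CHO cells stably expressing M1 receptor (2000/well) were cultured 16–30 h, then exposed to compounds with a small lithium addition for 30 min at 37C. IP1 was measured by TR-FRET competition; AC50 from Hill fits.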
ERK EGF block – blocks ERK signaling stimulated by EGF | HEK293-V1b, EGF-stimulated phospho-ERK AlphaScreen | Potency, µM (doses to about 11.5 µM), for inactives: at the highest dose activity change, negative = inhibition, hits mostly inhibitors | 130,000 tested, 0.41% active | AID 1454;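 note: plate controls were stimulated vehicle wells for no effect and unstimulated vehicle basal for full effect; nearly all actives have a fitted effect of over 55% in size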
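HEK293 cells stably expressing V1b receptor, serum-reduced (1% FBS) overnight, pretreated 30 min with compound, then stimulated 5 min with 25 nM EGF; phospho-ERK detected by AlphaScreen SureFire. AC50 from Hill fits, normalized to DMSO and EGF.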
Active calls of the source: *; ! = not active in a repeat; [ ] = dose if it differs, or a comment. The list is not random: actives were taken first. Their share in the collection is about 1.9%. Calls come from the whole dose curve; as a rule, active = well fitted curve in the direction sought with a large enough effect; inconclusive = small, poorly fitted or top-dose-only effect, or another doubt; inactive = no such curve, though single readings can be large; an effect the other way counts as inactive or inconclusive. Potency is the fitted concentration of half-maximal effect.

For O=C1Nc2ccccc2C2(CCN(CCc3ccc(C(F)(F)F)cc3)CC2)O1 the results were HTT ATP protect -74%, IMPase Li inh 13% and ERK EGF block 32µM*.
`COC(=O)CSc1nc2sc3c(c2c(=O)n1C1CCCCC1)CCN(C)C3` gave HTT ATP protect 10%, HttQ103 aggreg 12%[9.22 µM], NPSR antag -29%[46.1 µM] and IMPase Li inh 20%[38.3 µM].
For CCOC(=O)C(O)(c1ccc(N(CC)C(=O)OC)cc1)C(F)(F)F (stereo not given) the results were HTT ATP protect -2%[0.074 µM], HttQ103 aggreg 1.6µM*, NPSR antag -13%[46.1 µM] and IMPase Li inh 24%[38.3 µM].
Clc1cncc(N2CCNCC2)n1 was read as HTT ATP protect 0.16µM*!, IMPase Li inh -3% and ERK EGF block 1%.
For C=CCN1C(=O)/C(=C/c2cccs2)C(=O)NC1=S the results were HTT ATP protect 35%[10 µM], HttQ103 aggreg -1%, NPSR antag 13µM*, IMPase Li inh 11% and ERK EGF block inconclusive.
`C[C@H]1C2C=C[C@H]1[C@@H](C(=O)O)[C@@H]2c1c2ccc(=O)c(O)c-2oc2c(O)c(O)ccc12` gave IMPase Li inh 2%.
`Cc1nn(Cc2ccc(Cl)cc2Cl)c(Cl)c1C(=O)O` gave HTT ATP protect 16%, HttQ103 aggreg -5%, NPSR antag 0%, IMPase Li inh -6% and ERK EGF block -1%.
Screening COc1cc2c(cc1OC)-c1c(O)c(OC)cc3c1[C@@H](C2)N(C)CC3 returned HTT ATP protect -22%.
For CC(C)C[C@H](NP(=O)(O)O[C@@H]1O[C@@H](C)[C@@H](O)[C@@H](O)[C@H]1O)C(=O)N[C@@H](Cc1c[nH]c2ccccc12)C(=O)O the results were HTT ATP protect -11%[1.9 µM].
c1nc(N2CC2)c2cnn([C@@H]3CCCCO3)c2n1 was read as HTT ATP protect 3%[10 µM] and IMPase Li inh 6%.
Screening CCC(=NCCOc1ccc(Cl)cc1)c1c(O)n(C)c(=O)n(C)c1=O returned HTT ATP protect -23%, HttQ103 aggreg 11µM*, NPSR antag -6%[46.1 µM] and IMPase Li inh 24%[38.3 µM].
For CCOC(=O)c1c(-n2c(C)cc(C=C3C(=O)NC(=S)NC3=O)c2C)sc2c1CCCC2 the results were HTT ATP protect -1%[10 µM], HttQ103 aggreg inconclusive, NPSR antag 4µM* and IMPase Li inh 13%.
`Nc1c(C(=O)NCc2ccco2)c2nc3ccccc3nc2n1Cc1ccc(F)cc1` gave HTT ATP protect -14%[10 µM], HttQ103 aggreg inconclusive, NPSR antag 10µM* and IMPase Li inh 26%[38.3 µM].
CC[N+](CC)(CCNC(=O)C(=O)NCC[N+](CC)(CC)Cc1ccccc1Cl)Cc1ccccc1Cl was read as HTT ATP protect inconclusive, HttQ103 aggreg -8%, IMPase Li inh 29% and ERK EGF block 1%.
CCC(=NCc1ccc2c(c1)OCO2)c1c(O)n(C)c(=O)n(C)c1=O was read as HTT ATP protect -25%[0.074 µM], HttQ103 aggreg 20µM* and NPSR antag -12%[46.1 µM].
`CO[C@@H](COC(N)=O)C1=C(N2CC2)C(=O)C(C)=C(N2CC2)C1=O` gave HTT ATP protect -98% and HttQ103 aggreg 5µM*.
`CC[n+]1c(/C=C/N(C)c2ccccc2)sc2ccc(Cl)cc21` gave HTT ATP protect -84%, HttQ103 aggreg 13µM*, NPSR antag -4%[46.1 µM] and IMPase Li inh 20%[38.3 µM].
Screening O=c1[nH]c(=O)n(Cl)c(=O)n1Cl returned HTT ATP protect 14µM* and HttQ103 aggreg 2%.
For CSCC[C@@H](N)P(C)(=O)O the results were HTT ATP protect 4%[10 µM] and IMPase Li inh -3%.
Oc1c(Br)cc(Br)cc1Oc1ccc(Br)cc1Br was read as HttQ103 aggreg 13µM*, NPSR antag -37%, IMPase Li inh 11% and ERK EGF block 3%.

Assay outcomes: PubChem, National Center for Advancing Translational Sciences (NCATS)
